In all, about 290,000 compounds went through this assay and about 11,000 (3.8%) were called active. The sample as a whole holds a higher share of actives than the screen did. Values without a mark were called inactive.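 Rule for the calls: active = mean replicate inhibition above about 79%, with every replicate also reaching it (limit read from the data); inconclusive = only one of the two criteria met; inactive = mean below limit and not every replicate reaching it.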
biological target: FAD-linked sulfhydryl oxidase ALR (Homo sapiens) (UniProt P55789); experiment: inhibitors of human ALR sulfhydryl oxidase, primary screen, biochemical, H2O2 detection, HRP-luminol luminescence, single point (AID 485317); details: purified ALR, DTT oxidation, active compounds read high, concentration not given here
Sequence (P55789 whole entry, looked up): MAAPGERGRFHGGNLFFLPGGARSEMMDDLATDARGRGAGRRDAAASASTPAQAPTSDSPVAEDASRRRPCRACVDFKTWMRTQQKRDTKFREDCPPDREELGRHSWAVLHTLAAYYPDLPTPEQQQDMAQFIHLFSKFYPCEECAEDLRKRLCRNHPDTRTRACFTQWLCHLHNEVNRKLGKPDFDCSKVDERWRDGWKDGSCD

Structure (SMILES)	inhibition
COC(=O)Cc1ccc(OC(=O)C2CCN(S(=O)(=O)c3ccc(OC)c(OC)c3)CC2)cc1	-4.72%
Cc1ccc(CCC(=O)Nc2ncc(Cc3cc(Cl)ccc3Cl)s2)o1	53.6%
CC1(C)CC(=O)C=C(c2cccc3c2Oc2ccccc2S3)C1	-3.51%
Cc1nc2ccc(NC(=O)c3cccc(S(=O)(=O)N4CCOCC4)c3)cc2s1	-4.99%
COc1ccc(NS(=O)(=O)c2ccc(F)cc2F)cn1	-5.33%
O=C1Nc2ccccc2C12Nc1ccccc1S2 (stereo not given)	98.7% (active)
CCOC(=O)c1sc(NC(=O)C2CSC3(C)CCC(=O)N23)nc1C (stereo not given)	-0.227%
COc1ccccc1C(=O)NC(CCSC)C(=O)N1CCN(C/C=C/c2ccccc2)CC1 (stereo not given)	-15.9%
O=C(COC(=O)c1ccc(F)c(S(=O)(=O)N2CCOCC2)c1)NCc1ccc2c(c1)OCO2	-8.6%
COc1ccc(CNc2nc(NCc3ccc(OC)cc3)c3ncn(C4CCCC4)c3n2)cc1	2.44%
CCN1C(=O)[C@H]2[C@@H](c3ccc(-c4ccc(OC)cc4)cc3)N[C@@](Cc3ccccc3)(C(=O)OC)[C@H]2C1=O	3.62%
C=CCn1c(SCc2cccc(F)c2)nc2cc(C(=O)N3CCC(C(N)=O)CC3)ccc2c1=O	82.8% (active)
CC(=O)Nc1ccc(S(=O)(=O)Nc2ccc(N3CCOCC3)c(F)c2)cc1	3.94%
O=C(/C=C/c1ccccc1)Oc1coc(CSc2ncccn2)cc1=O	97.4% (active)
CCCCn1nc(C(=O)Nc2cccc(C(=O)NC3CC3)c2)c2ccccc2c1=O	-0.223%
Cc1cc(SCC(=O)c2ccccc2)nc(SCC(=O)c2ccccc2)n1	1.19%
Cn1c(SCC(=O)N/N=C/c2ccc(O)c(O)c2)nc2ccccc21	98.9% (active)
CCOC(=O)CSc1nc(C)cc2c1C(=O)OC2	-5.37%
CCc1ccccc1OCC(=O)Nc1ccc(C)c(S(=O)(=O)N2CCCCCC2)c1	-0.917%
O=C(CNCCC1=CCCCC1)Nc1ccccc1N1CCCCCC1	19.2%

Structure (SMILES)	inhibition
COc1cc(OC)cc(-c2nc3nc(C)c(CCC(=O)NCc4ccco4)c(C)n3n2)c1	0.656%
CCOC(=O)N1CCN(CC(=O)Nc2cc(C)nn2-c2nc3ccccc3s2)CC1	7.49%
COc1cccc(NC(=O)CN2CCN(CC(=O)Nc3ccccc3Cl)CC2)c1	-2.36%
CC(=O)NC(CC(=O)Nc1ccc(S(=O)(=O)N2CCOCC2)cc1)c1ccccc1 (stereo not given)	-5.33%
Cc1cc(=O)oc2cc(OCC3CC(c4ccccc4Cl)=NO3)ccc12 (stereo not given)	97.9% (active)
Cc1cccc(C(=O)NCCCN(C)CCCNC(=O)c2cccc(C)c2)c1	-2.47%
CC1CCCCC1NC(=O)Cn1c(=O)cnc2ccccc21 (stereo not given)	-5.91%
CC(C)NC(=O)N1CCN(c2ccncc2S(=O)(=O)N2CCCCC2)CC1	-2.12%
COc1cc(/C=C/C(=O)Nc2ccc(OC)c(S(=O)(=O)N3CCOCC3)c2)ccc1OCC#N	-4.4%
O=C(CSc1n[nH]c(-c2cccnc2)n1)Nc1ccc(Cl)cc1	5.84%
O=C(CCc1ccc(S(=O)(=O)N2CCOCC2)cc1)OCC(=O)c1ccc(Br)cc1	3.41%
Cc1ccc(NC(=O)COC(=O)C2CC2)cc1S(=O)(=O)N1CCOCC1	3.43%
COc1cc(/C=N/n2c(C)n[nH]c2=S)ccc1OCc1ccccc1	97% (active)
O=C(c1ccncc1)N1CCN(S(=O)(=O)c2cccc([N+](=O)[O-])c2)CC1	-48.9%
COc1ccc(N2CCN(C(CNS(=O)(=O)c3ccc(C)cc3)c3ccccc3)CC2)cc1 (stereo not given)	-0.191%
C=CCNC(=S)N1CCc2[nH]c3ccccc3c2C1	98.3% (active)
O=[N+]([O-])c1cccc(S(=O)(=O)NCc2ccccn2)c1	-12.1%
C=C1c2cc(CC)ccc2NC(=O)N1c1ccc(C)cc1	96.2% (active)
N#CCN(C(=O)COC(=O)C1CC2CCCC(C1)C2=O)c1ccccc1 (stereo not given)	-1.07%
COc1cc(/C=N/NC(=O)c2ccc(N3CCCC3=O)cc2)ccc1O	28%

Structure (SMILES)	inhibition
CCN(C(=O)COC(=O)C1CCN(S(=O)(=O)c2ccc(C)c(C)c2)CC1)C1CCS(=O)(=O)C1 (stereo not given)	-10.6%
CC1CN(C(=O)c2cc(COc3c(F)cccc3F)on2)CCN1C (stereo not given)	-3.41%
O=c1[nH]c(SCc2ccccc2)nnc1-c1ccccc1	-6.49%
Cc1nc2ncnn2c(C)c1CCC(=O)N1CCN(C(=O)c2ccco2)CC1	0.394%
CCCC(=O)N1c2ccc(-c3csc(N)n3)cc2CC1C (stereo not given)	98.9% (active)
Cc1ccc(/C=N/NC(=O)CSc2ccccn2)o1	3.05%
COc1ccc(Nc2cc(Cl)ccc2C(=O)O)cn1	98.7% (active)
COc1ccc2oc(-c3cccc(NC(=O)CSc4ccc(Cl)cc4)c3)nc2c1	-8.13%
CC(C)n1ncc2c(C(=O)NCc3ccccc3CN(C)C)cc(C3CC3)nc21	-20.5%
COCCNC(=S)N(Cc1cccnc1)Cc1ccc(OC)c(OC)c1	-1.92%
COC(=O)c1ccc(CSc2nncn2N)cc1	-17.1%
Oc1c(C(c2cccs2)N2CCN(c3ccc(F)cc3)CC2)sc2ncnn12 (stereo not given)	95.5% (active)
COc1ccccc1C(=O)OCC(=O)Nc1cccc(S(=O)(=O)NC2=NCCCCC2)c1	14.6%
O=C(CSc1nc(C2CC2)nc2ccccc12)Nc1ccc2c(c1)OCCO2	40.9%
Cc1ccc(S(=O)(=O)N2[C@@H](c3ccccc3F)C(C(=O)O)=CC[C@H]2c2ccc(Cl)cc2)cc1	2.55%
O=C1C=CN2CCCC2CC1 (stereo not given)	-8.59%
N#Cc1c(-c2ccccc2)nc(SCc2ccc([N+](=O)[O-])cc2)[nH]c1=O	99.5% (active)
Cc1c(C)n2c(SCC(=O)NC3CCCC3)nnc2[nH]c1=O	2.18%
COc1ccc(/C(C)=N/NC(=O)c2ccc3nc[nH]c3c2)cc1	-6.54%
CCN(CC(=O)Nc1c(F)cccc1F)C(=O)c1ccc(-c2ccccc2)cc1	-12%
